Results as given in PubChem BioAssay (NCATS).
Values joined by “and” are separate entries in the source; they are usually repeats but may differ in a detail not shown here. Identical values can stand only once. Records with an inconclusive call do not appear. The source holds several records for some structures; these can differ, active in one and inactive in another. Active and inactive are the calls of the source. Unless noted, calls come from the whole dose curve; as a rule, active = well fitted curve in either direction with a large enough effect (not every such curve was filed as active); inconclusive = small, poorly fitted or top-dose-only effect, or another doubt; inactive = flat fitted curve, though single readings scatter.

Assays:
[1] = Cell Viability - BJ (AID 421; calls by dose curve;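 note: potency is the fitted concentration of half-maximal effect; cells exposed to compound for 40 hours at 37 °C before readout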); details: BJ fibroblast viability, qHTS
How it was run: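 Cytotoxicity as drop in intracellular ATP (CellTiter-Glo, 20 min RT) after 40 hr compound exposure of BJ fibroblasts at 37 °C. Titrations scaled between DMSO and 100 uM tamoxifen, Hill-fitted for AC50.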

[2] = Cell Viability - Jurkat (AID 426;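 active = dose-dependent loss of cell ATP signal giving a full or clear fitted curve, ranked by lower potency value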;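 note: potency is the fitted concentration of half-maximal effect; cells exposed to compound for 40 hours at 37 °C before ATP read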); details: qHTS
How it was run: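 Cytotoxicity taken as drop in cellular ATP (CellTiter-Glo luminescence, 20 min room temperature) after 40 hr, 37C treatment of 5000 Jurkat Clone E6-1 cells per well; concentration-response fitted with Hill equation for AC50.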

[3] = Cell Viability - Hek293 (AID 427;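 active = compounds whose dose-response curve shows a full or clear partial loss of cell viability, called from curve shape rather than a numeric limit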;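 note: potency is the fitted concentration of half-maximal effect; cells exposed to compound for 40 hours at 37 °C before reading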); details: qHTS
How it was run: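 Luminescent ATP content (CellTiter-Glo, 20 min at room temperature) was measured after a 40 hr, 37 °C compound exposure of HEK293 cells. AC50 values came from Hill-equation fits of qHTS concentration-response data normalized to DMSO and 100 uM tamoxifen.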

[4] = Cell Viability - HepG2 (AID 433; calls by dose curve;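 note: potency is the fitted concentration of half-maximal effect; cells exposed to compound for 40 hours; potency for ATP loss meaning cytotoxicity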); details: qHTS
How it was run: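 In this qHTS format, a 40 h, 37 °C compound incubation of HepG2 cells in complete medium precedes a 20 min CellTiter-Glo step at room temperature. Tamoxifen and doxorubicin serve as positive controls; Hill-equation fits yield AC50.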

[5] = Cell Viability - MRC5 (AID 434; calls by dose curve;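 note: potency is the fitted concentration of half-maximal effect; cells exposed to compound for 40 hours at 37 °C; potency reflects cytotoxicity seen as loss of intracellular ATP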); details: MRC5 lung fibroblast viability, qHTS
How it was run: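 ATP luminescence read-out (CellTiter-Glo, 20 min RT) after 40 hr, 37 °C compound exposure of 1500 MRC5 cells/well. Data normalized to DMSO (basal) and 100 uM tamoxifen (100% inhibition); AC50 from standard Hill equation.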

[6] = Cell Viability - SK-N-SH (AID 435; calls by dose curve;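 note: potency is the fitted concentration of half-maximal effect; compound exposure lasted 40 h at 37 °C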); details: SK-N-SH neuroblastoma cell viability qHTS
How it was run: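 Human neuroblastoma line, 40 h exposure at 37 °C, ATP quantified via luciferase luminescence; DMSO and 100 uM tamoxifen define 0 and 100% inhibition for AC50 fitting.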

[7] = biological target: Mitogen-activated protein kinase 10 (Mus musculus) (UniProt Q61831); assay: JNK3 AlphaScreen Assay (AID 530);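 note: kinase came from lysate of stimulated human HepG2 cells; signal reports phosphorylation of biotinylated GST-cJun 1-79 at Ser73 with 10 µM ATP; % is set by controls: 0 for no effect and ±100 for the full control effect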
How it was run: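 Activity was read by AlphaScreen after JNK3-containing HepG2 lysate (cytokine pre-activated) phosphorylated biotinylated GST-cJun with 10 uM ATP at room temperature. Phospho-Ser73 cJun antibody with Protein-A acceptor beads provided detection.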

[8] = Cell Viability - N2a (AID 540; active = well fitted curve in the direction sought with a large enough effect; an effect the other way counts as inactive or inconclusive;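 note: plate controls were DMSO alone for no effect and tamoxifen control for full effect; nearly all actives have a fitted effect of over 45% in size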); details: N2a mouse neuroblastoma cell viability; activity change, negative = cytotoxicity: at 92.2 µM (top of the series)
How it was run: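 CellTiter-Glo ATP luminescence, read 20 min after reagent at room temperature, reported viability following 40 h compound treatment at 37 °C. N2a mouse neuroblastoma cells seeded 1500/well; Hill equation gave AC50.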

[9] = Cell Viability - NIH 3T3 (AID 541; active = well fitted curve in the direction sought with a large enough effect; an effect the other way counts as inactive or inconclusive;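 note: cells exposed to compound for 40 hours; plate controls were DMSO alone for no effect and tamoxifen positive control for full effect; nearly all actives have a fitted effect of over 25% in size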); details: NIH 3T3 cell viability, qHTS; activity change, negative = cytotoxicity: at 92.2 µM (top of the series)
How it was run: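 Intracellular ATP (CellTiter-Glo luminescence, 20 min at room temperature) measured after 40 hr compound exposure at 37 °C of 1000 NIH 3T3 mouse fibroblasts/well in complete medium; AC50 derived by Hill-equation modelling of qHTS concentration-response curves.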

[10] = Cell Viability - HUV-EC-C (AID 542; active = well fitted curve in the direction sought with a large enough effect; an effect the other way counts as inactive or inconclusive;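 note: cells exposed to compound for 40 hours; % is set by controls: 0 for no effect and ±100 for the full control effect; nearly all actives have a fitted effect of over 35% in size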)
How it was run: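 CellTiter-Glo luminescence measured ATP loss in HUV-EC-C cells (1000/well) after 40 hr compound exposure at 37 °C, in complete culture medium. Concentration-response data were Hill-fitted to give AC50.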

[11] = AP1 Signaling Pathway (AID 357);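 note: ME-180 reporter cells stimulated with EGF at its EC50 level; % is set by controls: 0 for no effect and ±100 for the full control effect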
How it was run: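 First, ME-180 AP-1-bla cells were cultured overnight at 37 °C in low-serum Opti-MEM. Next, titrated compounds with EC50 EGF were incubated 5 hours. Finally, CCF4 was added for 2.5 hours and the 460/530 nm ratio recorded.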

[12] = NFAT Signaling Pathway (AID 444); details: Jurkat NFAT-bla M1, carbachol, beta-lactamase ratio, 5 h;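 note: carbachol stimulus at about its EC50 of 1 µM final; % is set by controls: 0 for no effect and ±100 for the full control effect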
How it was run: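 Jurkat cells with NFAT-driven β-lactamase reporter and co-expressed M1 receptor, stimulated with carbachol (final 1 uM, ~EC50), compound titration, 5 h at 37 °C. CCF4 loaded 1 h at RT; 460/530 nm ratio gave %activity and AC50.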

[13] = Stat Signaling Pathway (AID 446);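 note: ME-180 cervical cancer cells given 40 pM IL-6 alongside compound; SIE-controlled beta-lactamase reporter measured as 460/530 nm FRET emission ratio; % is set by controls: 0 for no effect and ±100 for the full control effect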
How it was run: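 FRET read-out (405 nm excitation, 460/530 nm emission) of a beta-lactamase reporter under a STAT-inducible element in ME-180 cervical carcinoma cells. Cells with compound receive 40 pM IL-6 for 5 h. Values are normalised to AC90 stimulation and AC90 JAK-inhibitor controls.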

[14] = biological target: Glucocorticoid receptor (Homo sapiens) (UniProt P04150); assay: GR-GFP Redistribution (AID 450;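 active = compounds whose dose series gives a full or clear partial fitted curve of increased nuclear translocation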; note: potency is the fitted concentration of half-maximal effect); details: U2OS GR-GFP nuclear translocation, laser cytometry, 2 h
Chain of Glucocorticoid receptor (Homo sapiens) (P04150 whole entry, looked up, the tested form may be a part): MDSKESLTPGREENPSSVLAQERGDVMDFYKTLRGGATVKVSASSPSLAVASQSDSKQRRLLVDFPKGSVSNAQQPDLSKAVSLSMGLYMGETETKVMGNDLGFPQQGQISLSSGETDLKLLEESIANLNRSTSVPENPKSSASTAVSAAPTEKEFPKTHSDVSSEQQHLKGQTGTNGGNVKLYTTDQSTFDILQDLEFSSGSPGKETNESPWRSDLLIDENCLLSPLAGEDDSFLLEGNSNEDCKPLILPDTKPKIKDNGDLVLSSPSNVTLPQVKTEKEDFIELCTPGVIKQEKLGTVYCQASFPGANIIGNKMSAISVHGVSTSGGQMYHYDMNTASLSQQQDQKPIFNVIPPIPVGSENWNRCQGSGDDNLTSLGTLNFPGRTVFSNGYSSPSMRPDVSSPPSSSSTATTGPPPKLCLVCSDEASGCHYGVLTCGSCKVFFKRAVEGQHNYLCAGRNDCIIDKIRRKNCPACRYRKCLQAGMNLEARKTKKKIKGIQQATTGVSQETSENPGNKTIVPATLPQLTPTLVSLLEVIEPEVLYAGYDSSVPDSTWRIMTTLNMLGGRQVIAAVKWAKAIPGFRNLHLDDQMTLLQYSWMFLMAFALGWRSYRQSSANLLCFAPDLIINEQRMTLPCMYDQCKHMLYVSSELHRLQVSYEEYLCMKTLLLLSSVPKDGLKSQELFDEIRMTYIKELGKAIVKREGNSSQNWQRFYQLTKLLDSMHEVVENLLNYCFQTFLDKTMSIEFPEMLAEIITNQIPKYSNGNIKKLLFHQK

[15] = biological target: Glucocorticoid receptor (Homo sapiens) (UniProt P04150); assay: GR-EFC Redistribution (AID 451; calls by dose curve; note: potency is the fitted concentration of half-maximal effect); details: CHO-K1 GR-EFC translocation, beta-gal luminescence, 2 h
How it was run: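 CHO-K1 cells expressing nuclear EA and GR-ED fragments of b-gal; compounds titrated up to 46 uM final, 2 h at 37 C. GR nuclear translocation read as complemented b-gal luminescence after 1 h RT detection.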

[16] = biological target: Cytochrome P450 1A2 (Homo sapiens) (UniProt P05177); assay: p450-cyp1a2 (AID 410; calls by dose curve; note: potency is the fitted concentration of half-maximal effect)
Chain of Cytochrome P450 1A2 (Homo sapiens) (P05177 whole entry, looked up): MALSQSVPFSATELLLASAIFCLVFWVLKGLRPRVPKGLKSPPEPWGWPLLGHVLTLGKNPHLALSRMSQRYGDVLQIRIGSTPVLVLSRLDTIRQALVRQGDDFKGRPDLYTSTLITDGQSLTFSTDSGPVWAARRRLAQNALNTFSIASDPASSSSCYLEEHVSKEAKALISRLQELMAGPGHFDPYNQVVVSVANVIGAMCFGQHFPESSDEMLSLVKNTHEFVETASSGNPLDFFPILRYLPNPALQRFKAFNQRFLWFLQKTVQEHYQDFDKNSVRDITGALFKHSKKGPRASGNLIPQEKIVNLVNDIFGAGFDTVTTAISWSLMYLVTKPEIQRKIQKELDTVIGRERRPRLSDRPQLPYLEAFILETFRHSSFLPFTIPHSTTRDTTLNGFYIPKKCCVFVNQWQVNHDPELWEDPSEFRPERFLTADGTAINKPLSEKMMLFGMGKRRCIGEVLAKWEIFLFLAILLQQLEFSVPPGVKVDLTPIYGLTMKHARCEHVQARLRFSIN
How it was run: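 Luminescent demethylation readout: Luciferin-ME (100uM, equal to Km) turned over by 20nM CYP1A2 for 60 min at room temperature after NADPH regeneration addition, following 10 min compound preincubation. Normalization used 57 uM furafylline as full inhibition.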

Cc1ccc(-c2cc(C(F)(F)F)nn2-c2ccc(S(N)(=O)=O)cc2)cc1
Potency [1]: > 92 µM (inactive) | Potency [2]: > 92 µM (inactive) | Potency [3]: > 92 µM (inactive) | Potency [4]: > 92 µM (inactive) | Potency [5]: > 92 µM (inactive) | Potency [6]: > 92 µM (inactive) | outcome [7]: inactive | activity change, negative = cytotoxicity [8]: -43.6% (inactive) | activity change, negative = cytotoxicity [9]: -132% (active) | outcome [10]: inactive

O=C(C1CCCCC1)N1CC(=O)N2CCc3ccccc3C2C1 (stereo not given)
outcome [11]: inactive | activity change, negative = inhibition ([12]; at 17.2 µM (top of the series)): -4.85% (inactive) and -1.54% (inactive) | outcome [13]: inactive | Potency [14]: > 20.6 µM (inactive)

NC12CC3CC(CC(C3)C1)C2
outcome [11]: inactive | activity change, negative = inhibition ([12]; at 17.2 µM (top of the series)): 5.54% (inactive) | activity change, negative = inhibition ([12]; at 38 µM (top of the series)): -1.81% (inactive) | outcome [13]: inactive | Potency [14]: > 46 µM (inactive) and > 20.6 µM (inactive) | Potency [15]: > 46 µM (inactive) and > 20.6 µM (inactive) | outcome [7]: inactive

CCc1cccc2c3c([nH]c12)C(CC)(CC(=O)O)OCC3 (stereo not given)
outcome [11]: inactive | activity change, negative = inhibition ([12]; at 17.2 µM (top of the series)): 12.2% (inactive) | outcome [13]: inactive

OCCN1CCN(CCCN2c3ccccc3Sc3ccc(C(F)(F)F)cc32)CC1
outcome [11]: inactive | outcome [13]: inactive | Potency [14]: > 46 µM (inactive) and > 20.6 µM (inactive) | Potency [15]: > 46 µM (inactive) and > 20.6 µM (inactive) | outcome [7]: inactive

COC(=O)Nc1nc2ccc(C(=O)c3cccs3)cc2[nH]1
Potency [16]: 5.01 µM (active) and 1.58 µM (active) and 794 nM (active) | activity change, negative = inhibition ([12]; at 17.2 µM (top of the series)): -68.4% (active) | outcome [13]: inactive | Potency [14]: > 46 µM (inactive) and > 20.6 µM (inactive) | Potency [15]: > 46 µM (inactive) and > 20.6 µM (inactive) | outcome [7]: inactive

NCCc1cnc[nH]1
outcome [11]: inactive | activity change, negative = inhibition ([12]; at 38 µM (top of the series)): 2.96% (inactive) | outcome [13]: inactive | Potency [14]: > 46 µM (inactive) | Potency [15]: > 46 µM (inactive) | outcome [7]: inactive

O=C(c1ccc(OCCN2CCCCC2)cc1)c1c(-c2ccc(O)cc2)sc2cc(O)ccc12
outcome [11]: inactive | outcome [13]: inactive | Potency [14]: > 46 µM (inactive) and > 20.6 µM (inactive) | Potency [15]: > 46 µM (inactive) and > 20.6 µM (inactive)

COc1ccc(C2CNC(=O)C2)cc1OC1CCCC1 (stereo not given)
outcome [11]: inactive | activity change, negative = inhibition ([12]; at 17.2 µM (top of the series)): -22.4% (inactive) | outcome [13]: inactive | Potency [14]: > 20.6 µM (inactive)

CN1CCN(C2=Nc3cc(Cl)ccc3Nc3ccccc32)CC1
outcome [11]: inactive | activity change, negative = inhibition ([12]; at 38 µM (top of the series)): -49.7% (active) | outcome [13]: inactive | Potency [14]: > 46 µM (inactive) and > 20.6 µM (inactive) and 2.68 µM (active) | Potency [15]: > 46 µM (inactive) and > 20.6 µM (inactive) | outcome [7]: inactive

CN(C)CCOC(c1ccccc1)c1ccccc1
outcome [11]: inactive | outcome [13]: inactive | outcome [7]: inactive

CCOC(=O)Nc1ccc(NCc2ccc(F)cc2)nc1N
outcome [11]: inactive | activity change, negative = inhibition ([12]; at 38 µM (top of the series)): -3.88% (inactive) | outcome [13]: inactive | Potency [14]: > 46 µM (inactive) | Potency [15]: > 46 µM (inactive) | outcome [7]: inactive

O=C(c1ccc(F)cc1)C1CCN(CCn2c(=O)[nH]c3ccccc3c2=O)CC1
outcome [11]: inactive | activity change, negative = inhibition ([12]; at 17.2 µM (top of the series)): -11.4% (inactive) and -13.2% (inactive) | outcome [13]: inactive | Potency [14]: > 46 µM (inactive) and > 20.6 µM (inactive) | Potency [15]: > 46 µM (inactive) and > 20.6 µM (inactive) | outcome [7]: inactive
